# Hits are enriched below; roughly 4.1% of the tested compounds scored in any of these assays.
# hcDAF-12 act – activates DAF-12 receptor from parasite H. contortus. HEK293 hcDAF-12 lit1-tk-luc reporter, luminescence; 0% DMSO, 100% Δ7-dafachronic acid. activation, % at 6.8 µM. hit rate 1.4% among 370,000. AID 652067;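 active = activation above the mean of all tested compounds plus 3 SD, cut at about 5.5% in these data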;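 also: 100% = response to 3 µM Δ7-dafachronic acid high control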
# DAX1 inh-1 – inhibits human nuclear receptor DAX1; HEK293 Gal4-DAX1 luciferase reporter, luminescence; inhibition, % at 6.75 µM; hit rate 0.99% among 340,000;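 active = inhibition above the mean over all tested compounds plus 3 SD, cut at about 4.2% in these data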;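 also: 0% = DAX1-transfected cells with DMSO and 100% = empty-vector control cells with DMSO; inhibition shows as a rise in luminescence from relieved DAX1 repression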
# Target sequence (P51843 207-470 limits assumed): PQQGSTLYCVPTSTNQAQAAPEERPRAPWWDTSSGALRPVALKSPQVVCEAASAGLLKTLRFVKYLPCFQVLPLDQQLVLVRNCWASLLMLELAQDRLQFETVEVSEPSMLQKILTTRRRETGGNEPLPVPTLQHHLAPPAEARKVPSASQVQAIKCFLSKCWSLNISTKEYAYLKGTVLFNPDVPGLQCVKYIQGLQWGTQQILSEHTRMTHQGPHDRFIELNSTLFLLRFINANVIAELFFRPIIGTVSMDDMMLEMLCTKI
# hgDAF12 agonist – hgDAF-12 agonism, primary luciferase screen; HEK293 GAL4-hgDAF12 UAS-luciferase reporter, agonist luminescence; normalized to butyrate control; activation, % at 6.8 µM; hit rate 1.8% among 370,000; AID 687014;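 active = activation above a cutoff set at the mean of all screened compounds plus 3 SD, cut at about 10% in these data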;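 also: 0% = DMSO wells and 100% = sodium butyrate wells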
# ssDAF-12 act – S. stercoralis DAF-12 activation, primary screen. hit rate 1% among 370,000. HEK293 ssDAF-12/GRIP1 lit1-tk-luc reporter, luminescence; % of 3 µM dafachronic acid response. activation, % at 6.8 µM. AID 652126;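 active = activation above the mean over all tested compounds plus 3 SD, cut at about 0.9% in these data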;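 also: 0% = DMSO-only wells and 100% = 3 µM delta7-dafachronic acid wells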
# DAX1 inh-2 – blocks DAX1 repression of SF-1 activated StAR promoter | inhibition, % at 6.8 µM | hit rate 1.1% among 370,000 | AID 652010 | HEK293T StAR-luciferase reporter, SF-1/DAX-1 repression relief;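 active = inhibition above the mean over all tested compounds plus 3 SD, cut at about 3.6% in these data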;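 also: 0% = DAX-1 cells with DMSO and 100% = cells lacking DAX-1 with DMSO; higher inhibition means more luminescence from relief of DAX-1 repression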
# * = called active by the depositor; . = no result shown.
SMILES,hcDAF-12 act,DAX1 inh-1,hgDAF12 agonist,ssDAF-12 act,DAX1 inh-2
CCOCCCNC(=O)c1ccc2c(c1)N=C(CC)c1cc(Br)ccc1S2,-1,-2,-7,0,4.2*
COC(=O)[C@@]12C[C@@H](CC(=O)N3CCCC3)C(=O)N(Cc3ccc4c(c3)OCO4)C1=CCC(C)(C)C2,-2,.,-1,-1,0
CCOc1ccc(CCN2C(=S)N([C@@H](CC(C)C)CN3CCCC3CN3C(=S)NC[C@@H]3CC(C)C)C[C@@H]2CC(C)C)cc1 (stereo partly specified),0,1,0,-1,4.4*
Cc1ccc(/C=C/C(=O)c2ccc(O)cc2)cc1,2,4.4*,11*,-1,0
O=C(Nc1ccc(Cl)cc1Cl)OC1CCC12CCC(c1ccccc1)CC2 (stereo unspecified),-2,.,-1,-1,.
C=CCC1(CC=C)CCCN1C(=O)c1ccc2oc(CCCC)nc2c1,6.3*,4.9*,12*,0,1
Nc1nnc(-c2ccc(Cl)c(Cl)c2)s1,3,5.8*,1,-1,0
O=C(CSc1nc2ccccc2n1Cc1ccccc1Cl)NN=C/C(Br)=C/c1ccccc1,-2,.,-3,-2,-2
CN1CCN(NC(=O)c2cc(-c3cccc(Cl)c3)nc3ccccc23)CC1,0,0,0,-2,2
O=C(Cc1c(F)cccc1Cl)Nc1nc2ccccc2s1,0,1,6,-2,0
COC(=O)c1ccc(N2CCCCC2)c(N)c1,2,1,6,-1,3.7*
CCCCCCCCN1C(=O)[C@@H](CC(=O)NCc2ccccc2)C[C@@]2(C(=O)OC)C1=C[C@H](COCc1ccccc1)O[C@@H]2C,-2,.,3,-1,-1
Cc1ccc(C)c(NC2CCCCC2NS(=O)(=O)c2ccccc2)c1 (stereo unspecified),-1,0,-1,-1,4.2*
COCc1c(C(=O)OCC(=O)NCc2ccco2)oc2ccccc12,1,0,2,-1,0
COC(=O)[C@]12CCCCC=C1N(CCc1ccc(OC)c(OC)c1)C(=O)[C@H](CC(=O)N1CCCCC1)C2,0,.,-3,-1,-2
O=C(CC1Oc2ccccc2NC1=O)NCc1ccc(Cl)cc1 (stereo unspecified),3,4.4*,1,-1,0
COCCN(CC1CCCN(C2Cc3ccccc3C2)C1)C(=O)c1cccs1 (stereo unspecified),4,0,0,-1,1
COc1cc2c(cc1NC(=O)COC(=O)C(CCSC)NC(=O)c1ccccc1Cl)oc1ccccc12 (stereo unspecified),5,-1,-1,2.5*,1
CCOc1ccc2nc(N3C(=O)/C(=C/c4ccccc4)NC3=S)sc2c1,3,5.1*,10,0,2
Cn1c(/C(C#N)=C(\O)c2ccc(Br)s2)nc2ccccc21,5,0,3,1.0*,0
CCOc1ccccc1NC(=S)N(CCC(C)C)C1CCN(C(C)=O)CC1,1,4.7*,2,-1,0
Cc1ccc(C(=O)N2CCN(C)CC2)cc1[N+](=O)[O-],-2,4.6*,-3,-2,0
COc1cccc(-c2noc(-c3ccoc3C)n2)c1,2,3,12*,1,3
Cc1c(C(=O)Nc2cnccn2)oc2ccccc12,.,3,.,.,.
Cc1ccc(-c2nc(C3CCCN(S(=O)(=O)c4cccs4)C3)no2)cc1 (stereo unspecified),-2,.,-1,-2,-2
SMILES,hcDAF-12 act,DAX1 inh-1,hgDAF12 agonist,ssDAF-12 act,DAX1 inh-2
CCC(C)c1ccc(NC(=O)C2CC3CCC2C3)cc1 (stereo unspecified),1,4.7*,7,-1,1
COC(=O)c1ccc(NC(=O)COC(=O)C2CC(=O)N(Cc3ccccc3)C2)cc1 (stereo unspecified),0,4.2*,1,-2,0
O=C(COc1ncnc2ccccc12)c1ccc(Cl)cc1,1,0,11*,-1,2
COc1ccc(OCc2cc(C(=O)N3CCSCC3)no2)c(Cl)c1,3,1,10,0,3.9*
Cc1nc(N)[nH]c(=O)c1CCCNc1ccc(CCC2(CCl)OCCO2)cc1,2,1,13*,-1,0
C[C@H]1[C@H](c2ccccc2)OC(O)([C@H](Cc2ccccc2)NC(=O)OC(C)(C)C)CN1C (stereo partly specified),-3,.,-1,-2,.
Nc1nc(-c2ccccc2)c(N=Nc2ccccc2Cl)s1,5.8*,-1,5,-1,-1
C[C@H](NC(=O)[C@H](Cc1ccccc1)n1c(=O)[nH]c2ccccc2c1=O)C(=O)N1CCC(C(=O)O)CC1,0,4.9*,-1,-2,0
O=C(O)COc1ccc2c(c1)O/C(=C\c1cccs1)C2=O,0,0,3,0,0
Cc1ccc(-c2nc3cc(N)ccc3o2)c(C)c1,5,1,12*,0,2
CCOc1ccccc1C(=O)NN1C(=O)CCC1=O,4,3,4,1.0*,0
CC(=O)N1N=C(c2ccc(C)cc2)CC1c1ccco1 (stereo unspecified),2,0,2,-1,0
COCCNC(=O)c1cc2c(c(-c3cccc(C#CC(C)(C)O)c3)n1)[C@@H](CCO)N(S(=O)C(C)(C)C)C2 (stereo partly specified),1,.,1,-1,3
CCCc1cn(-c2ccc3c(c2)[C@@]2(CC(=O)N(C)C2c2ccccc2)C(=O)N3CC(C)C)nn1 (stereo partly specified),-2,.,-3,-1,-1
CCCCCCCCS(=O)C1CS(=O)(=O)CC1O (stereo unspecified),0,4.7*,0,-2,0
CC(/C=N/NC(=O)c1ccccc1F)c1ccccc1 (stereo unspecified),2,6.6*,11*,0,2
O=C(NCCc1ccccc1)c1cnc2n(c1=O)CCS2,2,2,8,1.3*,2
Cc1[nH]c(=O)[nH]c(=O)c1/C=N/NC(=O)[C@H](C)N,5,5.7*,-2,0,0
Fc1ccc(Cn2ccc3ccc(-c4ccc5ccn(Cc6ccc(F)cc6)c5c4)cc32)cc1,1,.,2,0,-1
COc1ccc(-c2cc(NC(=O)Cc3c[nH]c4ccccc34)ccc2Nc2cccnc2)c(OC)c1,1,.,-2,-1,-1
Cc1ccc(S(=O)(=O)CCC(=O)N(CCCN2CCOCC2)c2nc3ccccc3s2)cc1,3,1,6,0,3
COC(=O)C[C@@H]1CC[C@H]2[C@@H](COc3ccc(NC(=O)NC(C)C)cc3C(=O)N2C)O1,-1,.,1,-2,0
Cc1cc(C(=O)CN2C(=O)C(=O)N(C3CCCC3)C2=O)c(C)n1-c1ccc(F)cc1,-1,0,-1,-2,0
COc1ccc(C(=O)NNC(=O)CCc2nc3ccccc3c(=O)[nH]2)cc1,0,2,3,-1,1
Cc1cc2c(NC(=O)Nc3ccccc3)cccc2nn1,-2,5.4*,-1,-1,0
CCOC(=O)CC[C@@H]1CC[C@]2(CCCN(C(=O)c3ccco3)C2)O1,-2,.,-2,-1,0
Fc1cccc(CNC(=S)OC2CCC23CCC(c2ccccc2)CC3)c1 (stereo unspecified),-1,.,2,-1,0
C=CCN1C(=O)[C@@H](CC(=O)N2CCN(C(=O)C3CC3)CC2)[C@]2(C(=O)OCC)CCCCC/C=C/12,1,.,-1,-1,0
COc1ccc(-c2csc(Nc3ccccc3)[n+]2Cc2ccccc2)cc1,0,1,6,0.9*,0
CCC(NC(=S)NC1CCCCC1)c1ccc(C(C)C)cc1 (stereo unspecified),-1,-1,-3,-1,-3

# High-throughput results (PubChem BioAssay)
